Test results as given in PubChem BioAssay (Tox21).
Where “and” joins values, the source holds several entries; their conditions need not be identical. Equal entries are not always repeated. Inconclusive results are not listed. Entries that show only a call come without a potency. More than one record can exist for a structure, and the calls need not agree. Calls of active or inactive are those of the source. Unless noted, the call rests on the fitted dose curve; in most records, active means well fitted curve in the direction sought with a large enough effect in the repeat runs; inconclusive means weak or mixed curves; inactive means no such curve, though single readings can be large; an effect the other way counts as inactive or inconclusive.

Key:
[1] = qHTS assay to identify small molecule agonists of H2AX (AID 1224845; active means well fitted activation curve with a large enough effect in the signal ratio in the repeat runs, not every such curve was filed as active; the % refers to the signal ratio; further: potency means the concentration at half of the fitted maximal effect)
How it was run: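 Wild-type CHO-K1 cells plated overnight, then exposed 3 hr at 37C to compounds at 15 concentrations (0.76% DMSO). Lysed, then HTRF anti-pH2AX(S139)-cryptate/anti-H2AX-d2 detection after 24 hr at room temperature; emissions 665 and 620 nm.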

[2] = qHTS assay to identify small molecule agonists of H2AX - cell viability counter screen (AID 1224847; calls by dose curve; further: nearly all actives have a fitted effect of over 30% in size; further: potency means the concentration at half of the fitted maximal effect)
How it was run: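 Viability of CHO-K1 (wild type) cells after 3 hr compound exposure was measured by CellTiter-Glo luminescence.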

[3] = qHTS assay to identify small molecule antagonists of the estrogen related receptor (ERR) signaling pathway from Tox21 library (AID 1224848); further: nearly all actives have a fitted effect of over 50% in size; further: potency means the concentration at half of the fitted maximal effect
How it was run: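 Cells: ERR line, 2,000/well; 6 h preincubation 37 C/5% CO2. Cpd in DMSO via pin tool; 18 h, 37 C. ONE-Glo, 30 min RT, luminescence.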

[4] = qHTS assay to identify small molecule agonists of the estrogen related receptor (ERR) signaling pathway from Tox21 library (AID 1224849; calls by dose curve; further: nearly all actives have a fitted effect of over 15% in size); settings: ERR reporter cell line, ONE-Glo luciferase, 18 h; at 92.4 µM (top of the series)
How it was run: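 Agonist signal is luciferase luminescence from an ERR reporter cell line treated 18 h at 37 C with DMSO-dissolved compounds, read 30 min after ONE-Glo addition at room temperature.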

[5] = qHTS RealTime-Glo MT Cell Viability Assay in HepG2 cells - 24 hour (AID 1224867); further: nearly all actives have a fitted effect of over 50% in size; further: potency means the concentration at half of the fitted maximal effect
How it was run: (§1)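 Tox21 10K library screened in qHTS format on HepG2 cells carrying RealTime-Glo reagents. Compounds were added after a 5 h preincubation, and the luminescent signal from continuous culture was measured repeatedly during 40 h treatment.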

[6] = qHTS RealTime-Glo MT Cell Viability Assay in HEK293 cells - 32 hour (AID 1224868); further: nearly all actives have a fitted effect of over 50% in size; further: potency means the concentration at half of the fitted maximal effect
How it was run: (§2)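 Luminescence generated by NanoLuc from substrate produced by living HEK293 cells served as the viability signal. Each value reflects the reading at its stated time point during continuous 40 h compound exposure at 37 C.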

[7] = A CellTox Green Cytotoxicity Assay to monitor cytotoxicity in HEK293 cells - 0 hour (AID 1224869); further: nearly all actives have a fitted effect of over 50% in size; further: potency means the concentration at half of the fitted maximal effect
How it was run: (§3)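 Cytotoxicity was tracked continuously in HEK293 cells by a DNA-binding dye excluded from viable cells. Compounds were transferred in DMSO 5 h after seeding; fluorescence was recorded at intervals up to 40 h.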

[8] = qHTS RealTime-Glo MT Cell Viability Assay in HepG2 cells - 40 hour (AID 1224870); further: nearly all actives have a fitted effect of over 50% in size; further: potency means the concentration at half of the fitted maximal effect
How it was run: (§4)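 HepG2 cells mixed with RealTime-Glo MT reagents (NanoLuc plus cell-permeant prosubstrate) were seeded at 600 cells/well, incubated 5 h at 37 C/5% CO2, then pinned with compounds in DMSO; nonlytic luminescence tracked viability during 40 h treatment.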

[9] = A CellTox Green Cytotoxicity Assay to monitor cytotoxicity in HEK293 cells - 40 hour (AID 1224871); further: nearly all actives have a fitted effect of over 45% in size; further: potency means the concentration at half of the fitted maximal effect
How it was run: as §3

[10] = qHTS RealTime-Glo MT Cell Viability Assay in HEK293 cells - 16 hour (AID 1224872); further: nearly all actives have a fitted effect of over 50% in size; further: potency means the concentration at half of the fitted maximal effect
How it was run: as §2

[11] = qHTS RealTime-Glo MT Cell Viability Assay in HepG2 cells - 8 hour (AID 1224873); further: nearly all actives have a fitted effect of over 55% in size; further: potency means the concentration at half of the fitted maximal effect
How it was run: as §4

[12] = qHTS RealTime-Glo MT Cell Viability Assay in HEK293 cells - 40 hour (AID 1224874); settings: RealTime-Glo luminescence; max response: stronger effect = lower value; further: nearly all actives have a fitted effect of over 50% in size; further: potency means the concentration at half of the fitted maximal effect
How it was run: (§5)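 Nonlytic bioluminescent viability monitoring. HEK293 at 600 cells/well with reagent; 5 h settle; compound transfer by pintool; plates held at 37 C and read at set time points.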

[13] = A CellTox Green Cytotoxicity Assay to monitor cytotoxicity in HEK293 cells - 24 hour (AID 1224875); further: nearly all actives have a fitted effect of over 45% in size; further: potency means the concentration at half of the fitted maximal effect
How it was run: as §3

[14] = A CellTox Green Cytotoxicity Assay to monitor cytotoxicity in HepG2 cells - 16 hour (AID 1224876); further: nearly all actives have a fitted effect of over 45% in size; further: potency means the concentration at half of the fitted maximal effect
How it was run: (§6)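 Real-time, homogeneous cytotoxicity readout: dead-cell DNA staining by CellTox Green in HepG2 monolayers, fluorescence measured at timed intervals up to 40 h of continuous compound exposure.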

[15] = A CellTox Green Cytotoxicity Assay to monitor cytotoxicity in HepG2 cells - 24 hour (AID 1224878); further: nearly all actives have a fitted effect of over 45% in size; further: potency means the concentration at half of the fitted maximal effect
How it was run: as §6

[16] = qHTS RealTime-Glo MT Cell Viability Assay in HEK293 cells - 0 hour (AID 1224880)
How it was run: as §5

[17] = A CellTox Green Cytotoxicity Assay to monitor cytotoxicity in HEK293 cells - 32 hour (AID 1224881); further: nearly all actives have a fitted effect of over 40% in size; further: potency means the concentration at half of the fitted maximal effect
How it was run: as §3

[18] = qHTS RealTime-Glo MT Cell Viability Assay in HepG2 cells - 32 hour (AID 1224877); further: nearly all actives have a fitted effect of over 55% in size; further: potency means the concentration at half of the fitted maximal effect
How it was run: as §1

[19] = A CellTox Green Cytotoxicity Assay to monitor cytotoxicity in HepG2 cells - 40 hour (AID 1224879); further: nearly all actives have a fitted effect of over 40% in size; further: potency means the concentration at half of the fitted maximal effect
How it was run: as §6

Row | Structure (SMILES) | Potency [1] | Potency [2] | Potency [3] | activity change, positive = activation [4] | Potency [5] | Potency [6] | Potency [7] | Potency [8] | Potency [9] | Potency [10] | Potency [11] | max response [12] | Potency [13] | Potency [14] | Potency [15] | Potency [16] | Potency [17] | Potency [12] | Potency [18] | Potency [19]
1 | Cc1cccc2n[nH]nc12 | inactive | inactive | inactive | 7.89% (inactive) and -7.83% (inactive) | inactive | inactive | inactive | inactive | inactive | inactive | inactive | -0.386% (inactive) | inactive | inactive and 38.9 µM (active) | inactive and 38.9 µM (active) | inactive | inactive | – | – | –
2 | Oc1c(Cl)cc(Cl)c(Cl)c1Cc1c(O)c(Cl)cc(Cl)c1Cl | inactive | 25.2 µM (active) and 40.1 µM (active) | 3.05 µM (active) and 2.73 µM (active) and 3.35 µM (active) | – | inactive | 3.08 µM (active) and 5.49 µM (active) | inactive | inactive and 38.9 µM (active) | 48.9 µM (active) and 49 µM (active) and inactive | inactive | – | – | – | inactive and 43.6 µM (active) | inactive and 38.9 µM (active) | inactive | 54.8 µM (active) and 49 µM (active) and inactive | 2.45 µM (active) and 3.89 µM (active) | inactive and 21.9 µM (active) | 21.8 µM (active) and 38.9 µM (active)
3 | BrC1CCC(Br)C(Br)CCC(Br)C(Br)CCC1Br (stereo not drawn) | 89.4 µM (active) | 79.7 µM (active) and 95.6 µM (active) | 27.2 µM (active) and 58 µM (active) | -60.1% (inactive) and -54.5% (inactive) | – | – | inactive | inactive | inactive | inactive | – | -14.3% (inactive) | inactive | inactive | inactive | inactive | inactive | – | – | –
4 | NNCCc1ccccc1 | inactive | inactive | – | – | inactive | inactive | inactive | inactive | inactive | inactive | inactive | -29.6% (inactive) and 3.04% (inactive) | inactive | inactive | inactive | inactive | inactive | – | – | –
5 | O=C1CC2(CCCC2)CC(=O)N1CCCCN1CCN(c2ncccn2)CC1 | inactive | inactive | 30.6 µM (active) and inactive | – | inactive | 43.6 µM (active) and inactive | inactive | inactive | inactive | 43.6 µM (active) and inactive | inactive | – | inactive | inactive | inactive | inactive | inactive | 27.5 µM (active) | inactive | 38.9 µM (active) and inactive
6 | CC(C)C(=O)c1c(C(C)C)nn2ccccc12 | inactive | inactive | inactive | – | inactive | inactive | inactive | inactive | inactive | inactive | inactive | -0.81% (inactive) | inactive | inactive | inactive | inactive | inactive | – | inactive | –
7 | CC[C@H]1CN2CCc3cc(OC)c(OC)cc3[C@@H]2C[C@@H]1C[C@H]1NCCc2cc(OC)c(OC)cc21 | – | inactive | – | – | – | 15.5 nM (active) and 42.5 nM (active) | inactive | – | 55.1 µM (active) | 24.6 nM (active) and 75.6 nM (active) | inactive | – | inactive | inactive | 49.2 µM (active) and 26.8 µM (active) | inactive | – | 13.9 nM (active) and 42.5 nM (active) | – | 49.2 µM (active) and 16.9 µM (active)
8 | O=C1OC2(c3ccc(O)cc3Oc3cc(O)ccc32)c2ccccc21 | inactive | inactive | – | – | – | inactive | 1.74 µM (active) and 848 nM (active) | inactive | 692 nM (active) and 1.2 µM (active) | inactive | – | 12.3% (inactive) and -17.2% (inactive) | 692 nM (active) and 1.07 µM (active) | 616 nM (active) and 301 nM (active) | 616 nM (active) and 301 nM (active) | inactive | 692 nM (active) and 1.2 µM (active) | – | inactive | 616 nM (active) and 301 nM (active)
9 | CC(C)CCCCCCc1ccc(O)cc1 | – | 91.4 µM (active) and 56.6 µM (active) | – | – | 22.3 µM (active) and inactive | 2.23 µM (active) | inactive | 25 µM (active) and inactive | 19.8 µM (active) and 38.9 µM (active) | 3.96 µM (active) | – | – | 28 µM (active) and 38.9 µM (active) | 44.4 µM (active) and 27.5 µM (active) | 22.3 µM (active) and 38.9 µM (active) | inactive | 22.3 µM (active) and 38.9 µM (active) | 1.25 µM (active) | 19.8 µM (active) and inactive | 14 µM (active) and 43.6 µM (active)
10 | C=CC(=O)OCCCCCCOC(=O)C=C | 114 µM (active) | – | inactive | -0.87% (active) and -57.5% (active) | inactive and 43.6 µM (active) | 49 µM (active) | inactive | inactive | 54.9 µM (active) | – | – | – | – | inactive | inactive | inactive | – | 49.6 µM (active) and 43.6 µM (active) | inactive and 49 µM (active) | –
11 | NC12CC3CC(CC(C3)C1)C2 | inactive | inactive | – | – | – | – | inactive | inactive | inactive | inactive | – | 6.54% (inactive) | inactive | inactive | inactive | inactive | inactive | – | – | inactive
12 | CN(C)c1ccc2nc3ccc(=[N+](C)C)cc-3sc2c1 | – | 21.7 µM (active) and 45 µM (active) and 43.8 µM (active) | 739 nM (active) and 433 nM (active) and 473 nM (active) | – | – | 1.87 µM (active) and 1.74 µM (active) and 2.68 µM (active) | inactive | 21 µM (active) and 12.3 µM (active) and 23.9 µM (active) | inactive | 2.97 µM (active) and 3.09 µM (active) and 2.68 µM (active) | 9.39 µM (active) and 19.5 µM (active) and 19 µM (active) | – | inactive | inactive | inactive | inactive | inactive | 1.67 µM (active) and 1.55 µM (active) and 2.68 µM (active) | 21 µM (active) and 12.3 µM (active) and 19 µM (active) | –
13 | CCCCCCCCCCCC[N+](C)(C)C | inactive | 113 µM (active) and inactive | – | – | – | – | inactive | 48.9 µM (active) and 49 µM (active) and 43.6 µM (active) | 54.8 µM (active) and 17.4 µM (active) and 54.9 µM (active) | inactive | inactive | – | inactive | 43.6 µM (active) | 54.8 µM (active) and 54.9 µM (active) and 49 µM (active) | inactive | 54.8 µM (active) and 17.4 µM (active) and 30.9 µM (active) | 4.35 µM (active) and 9.77 µM (active) | 48.9 µM (active) and 49 µM (active) | 43.5 µM (active) and 43.6 µM (active) and 38.9 µM (active)
14 | CC(COc1ccccc1)N(CCCl)Cc1ccccc1 (stereo not drawn) | 113 µM (active) | – | – | – | – | – | inactive | inactive | 49.5 µM (active) and 21.3 µM (active) | 49.5 µM (active) and 49 µM (active) | inactive | – | inactive | inactive | 55.5 µM (active) and inactive | inactive | 55.5 µM (active) and 21.3 µM (active) | 49.5 µM (active) and 49 µM (active) | inactive | 55.5 µM (active)
15 | O=C(Nc1ccccc1SSc1ccccc1NC(=O)c1ccccc1)c1ccccc1 | 18 µM (active) | – | 24.5 µM (active) and 43.3 µM (active) | -71.7% (inactive) and -62.7% (inactive) | – | – | inactive | inactive | – | – | inactive | – | inactive | inactive | inactive and 54.9 µM (active) | inactive | – | – | inactive and 49 µM (active) | 49 µM (active)
16 | c1ccc2n[nH]nc2c1 | inactive | inactive | – | – | – | inactive | inactive | inactive | inactive | inactive | – | 10.2% (inactive) and 5.87% (inactive) | inactive | inactive | inactive | inactive | inactive | – | inactive | inactive
